According to PubChem BioAssay:
Activity calls are given as the source filed them. Unless noted, no rule for the calls is given here.

What was measured:
[1] = HepG2 liver cancer cell viability effects, profiling panel, resazurin fluorescence, 24 h, PK04 Diversity Set (AID 1172); conditions: higher = more signal
[2] = basal S. cerevisiae growth modulation, no modifier, primary screen, OD600, strain BY4716, 24 h, basal condition (AID 1173); conditions: OD600, 24 h, higher = more signal, called active from +8 up or from −8 down
[3] = MM1S myeloma cell viability, profiling panel, resazurin fluorescence, basal, 24 h, PK04 Diversity Set (AID 1174); conditions: higher = more signal, called active from +8 up or from −8 down;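 also: MM1S multiple myeloma cell line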
[4] = target: Dihydroorotate dehydrogenase (quinone), mitochondrial (Plasmodium falciparum (isolate 3D7)) (UniProt Q08210); assay: PfDHODH enzyme inhibitors, primary screen, biochemical, C-terminal His tag, absorbance 600 nm (AID 1175); conditions: DCIP absorbance 600 nm, higher = more signal, called active from +8 up or from −8 down;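 also: recombinant parasite enzyme with a five histidine tag at its C terminus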
[5] = P. aeruginosa biofilm formation inhibitors, primary screen, strain PAO1, LB-PBS medium, absorbance 600 nm (AID 1176); conditions: P. aeruginosa PAO1 growth/biofilm, A600, 12 h; higher = more signal
[6] = S. cerevisiae RM11-1a growth modifiers, primary screen, strain RM11-1a, OD600, basal, 24 h (AID 1177); conditions: OD600, 24 h, higher = more signal, called active from +8 up or from −8 down;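 also: cultures grown under basal conditions with no added stressor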
[7] = E. coli acrAB mutant growth effects, primary screen, E. coli filamentation inducers, strain DRC39, OD650, 24 h (AID 1178); conditions: higher = more signal, called active from +8 up or from −8 down;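 also: growth measured as culture turbidity by optical density at 650 nm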
[8] = E. coli acrAB mutant growth effects, primary screen, E. coli filamentation inducers, strain DRC39, OD650, 48 h (AID 1179);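 also: screen aims at cell division blockers that make cells filament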; conditions: E. coli DRC39 delta-acrAB growth, higher = more signal, called active from +8 up or from −8 down
[9] = RPMI8226 myeloma cell viability, profiling panel, resazurin fluorescence, basal, 24 h, PK04 Diversity Set (AID 1180); conditions: higher = more signal;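 also: RPMI8826 multiple myeloma cell line at 5000 cells per well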
[10] = target: E3 ubiquitin-protein ligase XIAP (Homo sapiens) (UniProt P98170); assay: XIAP binders, primary screen, biophysical, small-molecule microarray, fluorescence 635 nm (AID 1181); conditions: small-molecule microarray binding, higher = more signal;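 also: score merges 667 nm emission and signal to noise over triplicate slides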
[11] = tested on: XIP peptide (Xip251-270) binding; assay: small-molecule binders of XIP peptide, primary screen, biochemical, small-molecule microarray, fluorescence 635/667 nm, 0.1 µg/mL protein (AID 1182); conditions: fluorescent protein binding, 635 nm, higher = more signal, called active from +8 up or from −8 down
XIP peptide (Xip251-270) = assay: small-molecule binders of XIP peptide, primary screen, biochemical, small-molecule microarray, fluorescence 635/667 nm, 0.5 µg/mL protein (AID 1183); conditions: small-molecule microarray binding, fluorescence 635 nm; higher = more signal
[12] = Plasmodium falciparum growth inhibition, primary screen, strain 3D7, DAPI fluorescence, 100 nL (AID 1184);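 also: parasites grown inside human red blood cells in medium with human serum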; conditions: P. falciparum 3D7 growth, 3 d, higher = more signal
[13] = target: Homeobox protein Hox-A13 (Mus musculus) (UniProt Q62424); assay: inhibitors of HoxA13-DNA binding, primary screen, biochemical, fluorescence polarization, labeled oligonucleotide (AID 1185); conditions: 15 min, higher = more signal, called active from +8 up or from −8 down
[14] = inhibitors of hydroxyurea-induced Chk1 phosphorylation, primary screen, imaging, HeLa, phospho-Chk1 antibody, percent positive cells (AID 1186); conditions: hydroxyurea-induced phospho-Chk1 immunofluorescence imaging, higher = more signal
[15] = inhibitors of hydroxyurea-induced Chk1 phosphorylation, primary screen, imaging, HeLa, phospho-Chk1 nuclear intensity (AID 1187); conditions: hydroxyurea-induced phospho-Chk1 immunofluorescence imaging, higher = more signal

Dihydroorotate dehydrogenase (quinone), mitochondrial (Plasmodium falciparum (isolate 3D7)), sequence (Q08210 whole entry, looked up): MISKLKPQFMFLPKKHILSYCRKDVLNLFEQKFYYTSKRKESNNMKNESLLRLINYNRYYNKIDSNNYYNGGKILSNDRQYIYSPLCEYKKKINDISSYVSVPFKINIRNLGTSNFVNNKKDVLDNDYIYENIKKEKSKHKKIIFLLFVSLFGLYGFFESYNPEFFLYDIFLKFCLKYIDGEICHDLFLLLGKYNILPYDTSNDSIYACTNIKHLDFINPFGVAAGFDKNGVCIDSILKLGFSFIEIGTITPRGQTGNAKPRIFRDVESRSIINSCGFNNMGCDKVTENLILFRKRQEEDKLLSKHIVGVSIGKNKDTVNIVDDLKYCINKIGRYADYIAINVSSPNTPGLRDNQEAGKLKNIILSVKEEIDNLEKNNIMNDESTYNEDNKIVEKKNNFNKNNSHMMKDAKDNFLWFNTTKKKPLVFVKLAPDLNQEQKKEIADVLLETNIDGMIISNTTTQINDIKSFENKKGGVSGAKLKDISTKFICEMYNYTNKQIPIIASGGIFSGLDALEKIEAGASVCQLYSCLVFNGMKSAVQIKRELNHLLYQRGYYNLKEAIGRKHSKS
Homeobox protein Hox-A13 (Mus musculus), sequence (Q62424 whole entry, looked up): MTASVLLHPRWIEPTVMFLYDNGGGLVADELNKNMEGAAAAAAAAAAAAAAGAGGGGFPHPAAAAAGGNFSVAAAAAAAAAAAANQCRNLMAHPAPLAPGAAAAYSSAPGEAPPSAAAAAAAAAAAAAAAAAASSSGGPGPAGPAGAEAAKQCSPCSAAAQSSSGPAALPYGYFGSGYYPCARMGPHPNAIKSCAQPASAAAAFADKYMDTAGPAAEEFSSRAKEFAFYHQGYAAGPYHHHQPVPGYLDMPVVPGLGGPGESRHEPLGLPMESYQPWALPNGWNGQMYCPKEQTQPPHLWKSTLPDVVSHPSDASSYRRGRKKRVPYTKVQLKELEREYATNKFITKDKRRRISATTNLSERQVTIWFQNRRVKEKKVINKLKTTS
E3 ubiquitin-protein ligase XIAP (Homo sapiens), sequence (P98170 whole entry, looked up): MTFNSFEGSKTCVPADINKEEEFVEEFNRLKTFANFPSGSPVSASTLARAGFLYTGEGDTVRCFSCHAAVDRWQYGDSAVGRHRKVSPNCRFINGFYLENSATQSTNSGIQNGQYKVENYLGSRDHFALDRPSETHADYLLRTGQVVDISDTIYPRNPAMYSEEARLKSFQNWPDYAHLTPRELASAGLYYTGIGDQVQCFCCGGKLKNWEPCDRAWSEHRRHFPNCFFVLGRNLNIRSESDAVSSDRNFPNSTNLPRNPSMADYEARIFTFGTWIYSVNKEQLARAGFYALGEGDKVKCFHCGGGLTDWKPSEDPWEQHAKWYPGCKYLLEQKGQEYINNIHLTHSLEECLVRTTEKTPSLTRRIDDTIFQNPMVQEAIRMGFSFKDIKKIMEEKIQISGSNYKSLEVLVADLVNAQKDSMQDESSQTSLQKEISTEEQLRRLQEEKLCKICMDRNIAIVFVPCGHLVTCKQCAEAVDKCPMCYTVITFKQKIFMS

Compound | z-score [1] | z-score [2] | z-score [3] | composite z-score [4] | z-score [5] | z-score [6] | z-score [7] | z-score [8] | z-score [9] | composite z-score [10] | composite z-score [11] | composite z-score (XIP peptide (Xip251-270)) | z-score [12] | z-score [13] | z-score [14] | z-score [15]
NC(=O)NCC#Cc1ccc2c(c1)[C@]1(C(=O)N2)[C@H](c2ccccc2OCCO)N2[C@H](c3ccccc3)[C@H](c3ccccc3)OC(=O)[C@H]2[C@@H]1C(=O)N1CCN(c2ncccn2)CC1 | -0.381 | 0.887 (inactive) | -0.17 (inactive) | -0.343 (inactive) | 2.31 (inactive) | 2.03 (inactive) | 1.27 (inactive) | 0.158 (inactive) | 1.19 | -0.178 | 0.233 (inactive) | 0.763 | -2.34 | 0.487 (inactive) | 0.553 (inactive) | 1.5 (inactive)
C[C@H]1C2[C@H](Cc3ccccc3)NC(=O)[C@]23C(=O)N[C@H](Cc2ccccc2)C(=O)N[C@@H](Cc2ccccc2)C(=O)NC/C=C\C/C=C/C3[C@@H]2O[C@]12C (stereo partly drawn) | -0.204 | -1.79 (inactive) | 1.03 (inactive) | -0.427 (inactive) | -0.234 (inactive) | -0.617 (inactive) | 1.73 (inactive) | 0.9 (inactive) | 0.724 | 0.306 | -0.157 (inactive) | -0.564 | -0.873 | -7.06 (inactive) | 0.531 (inactive) | 0.375 (inactive)
CC(=O)NCCCC[C@@H]1NC(=O)[C@H]2C[C@@H](C(=O)NCCCCCCN(C)C)[C@@H](c3ccc(O)cc3)N2C1=O | -0.666 | -0.191 (inactive) | -1.56 (inactive) | -0.231 (inactive) | -0.0059 (inactive) | -0.0236 (inactive) | -1.04 (inactive) | -1.53 (inactive) | -1.28 | 0.217 | 1.76 (inactive) | 0.832 | -1.01 | -1.9 (inactive) | 0.0655 (inactive) | 0.0377 (inactive)
CC[C@H]1C2=C3C(CC[C@H]4C(OC)OC[C@](C)([C@@H]34)N(C(=O)OC(C)(C)C)C2)C(CO)C1CO (stereo partly drawn) | -0.453 | 0.145 (inactive) | -0.713 (inactive) | -0.929 (inactive) | 0.452 (inactive) | -0.681 (inactive) | -0.0328 (inactive) | 0.753 (inactive) | -0.141 | 0.26 | 0.442 (inactive) | 0.701 | -0.62 | -4.74 (inactive) | -1.37 (inactive) | -1.18 (inactive)
C=C(CCCC)/C(=C/C[C@@H](OC(=O)c1ccncc1)c1ccc(CO)o1)c1cnc2ccccc2c1 | -0.0346 | -1.95 (inactive) | 0.82 (inactive) | -7.54 (inactive) | 0.154 (inactive) | -0.27 (inactive) | 0.698 (inactive) | 0.29 (inactive) | 0.501 | 0.451 | 0.518 (inactive) | 0.776 | -0.573 | -4.65 (inactive) | 0.222 (inactive) | -0.125 (inactive)
[N-]=[N+]=NCc1ccccc1C[C@@]1(C(=O)O)N=C(c2ccc(OCCCO)cc2)O[C@@H]1c1ccccc1N=[N+]=[N-] | 0.0549 | -1 (inactive) | -1.47 (inactive) | 0.313 (inactive) | 0.755 (inactive) | -0.268 (inactive) | 0.604 (inactive) | 0.331 (inactive) | -0.876 | 0.0524 | -0.321 (inactive) | 0.908 | -2.15 | -4.16 (inactive) | -1.08 (inactive) | -0.884 (inactive)
Cc1ccccc1C(O)C1C=CC2C(=O)N(c3ccccc3)C(=O)C2N1Nc1ccc(C#N)cc1 (stereo not drawn) | -0.709 | -0.257 (inactive) | 0.132 (inactive) | 0.513 (inactive) | 1.26 (inactive) | 0.302 (inactive) | 0.493 (inactive) | 0.0888 (inactive) | -0.0953 | 0.198 | 3.08 (inactive) | 0.761 | -0.494 | -0.699 (inactive) | -0.873 (inactive) | -0.982 (inactive)
COCCOC(=O)N1C(=O)[C@@]2(c3cc(C#CC4=CCCCC4)ccc31)[C@H](C(=O)NC[C@H](O)c1ccccc1)[C@H]1C(=O)O[C@H](c3ccccc3)[C@H](c3ccccc3)N1[C@@H]2c1ccc(OCCO)cc1 | 0.604 | 1.61 (inactive) | -1.68 (inactive) | -0.773 (inactive) | 2.83 (inactive) | 2.7 (inactive) | -0.276 (inactive) | 0.0077 (inactive) | -1.44 | -0.26 | -0.361 (inactive) | 0.612 | -1.73 | 2.05 (inactive) | 0.0381 (inactive) | 0.231 (inactive)
[N-]=[N+]=NCc1ccccc1[C@H]1OC(c2ccc(OCCCO)cc2)=N[C@@]1(Cc1ccccc1N=[N+]=[N-])C(=O)NCc1ccccc1 | -0.494 | 0.745 (inactive) | -2.31 (inactive) | 0.545 (inactive) | 2.26 (inactive) | 1.95 (inactive) | 0.134 (inactive) | -0.321 (inactive) | -1.52 | -0.117 | 0.0116 (inactive) | 0.649 | -2.49 | -1.23 (inactive) | -0.0872 (inactive) | -0.747 (inactive)
C=CC[C@]1(C(=O)N2CCCCC2)N=C(c2ccc(OCCCO)cc2)O[C@H]1c1ccccc1N=[N+]=[N-] | -0.0748 | -0.807 (inactive) | -1.91 (inactive) | 2.06 (inactive) | 0.274 (inactive) | 1.55 (inactive) | 0.16 (inactive) | -0.58 (inactive) | -1.15 | 1.74 | 1.01 (inactive) | 0.851 | -2.21 | -3.92 (inactive) | -0.135 (inactive) | 0.224 (inactive)
O=C(N1CCCCC1)[C@@]1(CCS(=O)(=O)c2ccccc2)N=C(c2ccc(OCCCO)cc2)O[C@H]1c1ccccc1 | 0.233 | 0.0247 (inactive) | -2.91 (inactive) | 1.05 (inactive) | -1.01 (inactive) | 0.0929 (inactive) | 1.33 (inactive) | 0.561 (inactive) | -2.78 | 0.198 | -0.43 (inactive) | 0.23 | -2.24 | -3.65 (inactive) | -0.61 (inactive) | -0.262 (inactive)
O=C1OCCC/C=C\[C@H]2OC34C=CCN(CCN5CCOCC5)C(=O)[C@H]3N(CCCCCO)C(=O)[C@@H]4C12 (stereo partly drawn) | -0.567 | -0.0575 (inactive) | -0.193 (inactive) | 0.286 (inactive) | -0.0432 (inactive) | -0.634 (inactive) | 0.157 (inactive) | 0.0435 (inactive) | 0.0501 | -0.124 | 0.853 (inactive) | -0.733 | 1.82 | -4.6 (inactive) | 0.564 (inactive) | 0.292 (inactive)
COC(=O)[C@@]1(Cc2ccccc2)[C@H]2c3cc(C(=O)N4CCCC4)n(CCN4CNCC4=O)c3C[C@H]2CN1C(=O)c1ccccc1 | 0.276 | 0.864 (inactive) | 0.327 (inactive) | -0.482 (inactive) | -0.167 (inactive) | -0.189 (inactive) | 0.499 (inactive) | -0.321 (inactive) | 0.742 | 0.414 | 1.12 (inactive) | -0.127 | -1.12 | -5.22 (inactive) | 0.421 (inactive) | 0.912 (inactive)
CCOC(=O)C[C@H]1[C@H](OC(=O)c2cc3ccccc3oc2=O)[C@@H](NC(=O)C2CCCCC2)c2cc(OCCCO)ccc2N1C(=O)c1ccc2ccccc2n1 | -0.35 | 1 (inactive) | 0.201 (inactive) | 0.884 (inactive) | -0.0339 (inactive) | 1.58 (inactive) | 0.205 (inactive) | 0.0214 (inactive) | 0.15 | -0.22 | -0.0413 (inactive) | 0.522 | -0.292 | -4.56 (inactive) | 0.453 (inactive) | 0.333 (inactive)
O=C(CS)NCCCCCCNC(=O)[C@@H]1C[C@@H]2C(=O)N[C@@H](Cc3ccccc3)C(=O)N2[C@@H]1c1ccc(O)cc1 | -0.306 | 0.636 (inactive) | 0.0515 (inactive) | 0.224 (inactive) | -0.239 (inactive) | 0.809 (inactive) | -0.288 (inactive) | -0.889 (inactive) | -0.518 | 0.0518 | 0.794 (inactive) | 0.811 | -1.02 | -2.14 (inactive) | -0.0496 (inactive) | 0.23 (inactive)
Cc1ccc(S[C@]2(C(=O)NC3CC3)CC(=O)N(Cc3cc(C(F)(F)F)cc(C(F)(F)F)c3)[C@@H]2c2ccc(CO)cc2)cc1 | 1.1 | -1.03 (inactive) | 0.219 (inactive) | -2.37 (inactive) | 0.214 (inactive) | -0.921 (inactive) | 0.327 (inactive) | 0.561 (inactive) | 1.25 | 0.209 | 0.503 (inactive) | -0.0124 | -0.442 | -2.7 (inactive) | -0.144 (inactive) | -0.0725 (inactive)
O=C1O[C@H](c2ccccc2)[C@H](c2ccccc2)N2[C@H]1[C@@H](C(=O)Nc1nc3ccccc3s1)[C@]1(C(=O)Nc3ccc(C#CC4(O)CCCCCC4)cc31)[C@H]2c1ccc(O)cc1 | -0.629 | -0.945 (inactive) | -1.55 (inactive) | 0.0022 (inactive) | 1.44 (inactive) | -0.124 (inactive) | -0.492 (inactive) | -0.716 (inactive) | -1.36 | -0.0426 | 2.76 (inactive) | 0.844 | -0.416 | -1.04 (inactive) | 0.313 (inactive) | 0.634 (inactive)
CCCC[C@@H]1C[C@H]1[C@@H](NC(=O)c1cccs1)c1ccc(Cl)cc1 | -0.513 | 0.831 (inactive) | -0.0593 (inactive) | -3.8 (inactive) | 2.82 (inactive) | 0.595 (inactive) | -0.249 (inactive) | -0.586 (inactive) | 0.513 | 0.267 | 0.0874 (inactive) | -0.0771 | -0.911 | -0.736 (inactive) | -0.207 (inactive) | 0.205 (inactive)
